According to PubChem BioAssay (EPA / NIEHS):
Several values for one entry are separate records, joined by “and”; a condition that tells them apart may be missing. Equal values may be shown once. More than one record can exist for a structure, and the calls need not agree. Activity calls are given as the source filed them. The calls were made as follows: active = hit-call score of the fitted dose curve at least 0.9, where 1 is the maximum; inactive = score below 0.9.

These compounds were tested on Plasminogen Activator Inhibitor-1 (PAI1), SERPINE1 (gene 5054) (assay: BSK_BF4T_PAI1: BioMAP Diversity Plus: BF4T Assay for Plasminogen Activator Inhibitor-1 (PAI1) Biomarker Activity (AID 2284273)). Settings: primary human bronchial epithelial cells with fibroblasts.
Experimental: BSK_BF4T is a cell-based, multiplexed-readout assay that uses bronchial epithelial cells and dermal fibroblasts, a human vascular primary cell, with measurements taken at 24 hours after chemical dosing in a microplate: 96-well plate.BSK_BF4T_PAI1 is an assay component measured in the BSK_BF4T assay. It measures PAI-1 antibody related to regulation of gene expression using ELISA technology.Data from the assay component BSK_BF4T_PAI1 was analyzed at the endpoint, BSK_BF4T_PAI1, in the positive analysis fitting direction relative to DMSO as the negative control and baseline of activity. Using a type of binding reporter, gain or loss-of-signal activity can be used to understand protein changes. To generalize the intended target to other relatable targets, this assay endpoint is annotated to the 'cytokine' intended target family, where the subfamily is 'plasmogen activator inhibitor'.
The levels of cell surface (or secreted, indicated by the prefix "s") biomarker endpoints were measured by ELISA. Overt cytotoxicity to cells in confluent adherent cultures (all systems other than the BT system) was assessed by measuring total protein levels using sulforhodamine B (SRB) staining in parallel cultures at the time of biomarker measurements, indicated as SRB endpoints. For proliferation assays for adherent cell types, individual cell types are cultured at sub-confluence and relative cell numbers quantified by SRB staining at time points optimized for each system (48 h: 3C and CASM3C systems; 72 h: BT and HDF3CGF systems; 96 h: SAg system). SRB was performed by staining cells with 0.1% SRB after fixation with 10% TCA and reading wells at 560 nm.Viability and proliferation of PBMC (T cells) was quantified by Alamar Blue reduction for the SAg and BT systems. For PBMC viability (referred to as PBMC Cytotoxicity within the assay endpoint names), cells were plated (75,000/well in a 96-well plate) and then chemical samples added for 1 h before addition of activators, SEB and TSST-1 (20 ng/mL final concentration each). Cells were incubated for 90 h. Then, Alamar Blue (20 uL/well) (Invitrogen, Cat DAL1100) was added for 6 h, and the plates were read with a fluorescence microplate reader at 546/580 nm (excitation/emission). For PBMC proliferation, cells were plated and activated as above but incubated for only 16 h prior to addition of Alamar Blue. Plates were read after 6 h.
In the case of `FC(F)(F)C(F)(F)CNCC(F)(F)C(F)(F)F`, the outcome is reported as “inactive”.
In the case of `O=C(O)C(F)(F)C(F)(F)C(F)(F)C(F)(F)C(F)(F)C(F)(F)C(F)(F)C(F)(F)Cl`, the AC50 is reported as 44.8 µM (active) and 42.7 µM (active).
`O=C(O)C(F)(F)C(F)(F)C(F)(F)C(F)(F)C(F)(F)C(F)(F)C(F)(F)C(F)(F)C(F)(F)C(F)(F)C(F)(F)C(F)(F)C(F)(F)F` was tested, and the outcome was “inactive”.
`O=C(O)C(F)(F)C(F)(F)C(F)F` was tested, and the outcome was “inactive”.
In the case of `FC(F)(F)C(F)(F)C(F)(F)C(F)(F)C(F)(F)C(F)(F)C(F)(F)C(F)(F)CCS`, the outcome is reported as “inactive”.
`C=C(C)C(=O)OCCC(F)(F)C(F)(F)C(F)(F)C(F)(F)C(F)(C(F)(F)F)C(F)(F)F` was tested, and the outcome was “inactive”.
`C=CC(F)(F)C(F)(F)C(F)(F)C(F)(F)C(F)(F)C(F)(F)C(F)(F)C(F)(F)F` was tested, and the outcome was “inactive”.
In the case of `FC(F)(F)C(F)(F)C(F)(F)C(F)(F)C(F)(F)C(F)(F)CCS`, the outcome is reported as “inactive”.
In the case of `O=S(=O)(OCCOC(F)(F)F)C(F)(F)F`, the outcome is reported as “inactive”.
`OCC(F)(F)C(F)(F)C(F)(F)F` was tested, and the outcome was “inactive”.
With `C=CC(F)(F)C(F)(F)C(F)(F)C(F)(F)C(F)(F)C(F)(F)C(F)(F)C(F)(F)C=C` the outcome was “inactive”.
In the case of `FC(F)(F)C(F)(F)C(F)(F)C(F)(F)C(F)(F)C(F)(F)C(F)(F)Br`, the outcome is reported as “inactive”.
In the case of `O=C(O)C(F)(F)C(F)(F)F`, the outcome is reported as “inactive”.
In the case of `FC(F)(F)C(F)(F)C(F)(F)C(F)(F)C(F)(F)CCI`, the outcome is reported as “inactive”.
In the case of `C=C(C)C(=O)OCC(F)(F)C(F)(F)C(F)(F)C(F)(F)C(F)(F)C(F)(F)C(F)(F)F`, the outcome is reported as “inactive”.
For `O=P(O)(O)OCCC(F)(F)C(F)(F)C(F)(F)C(F)(F)C(F)(F)C(F)(F)F`, the outcome was “inactive”.
In the case of `OCC(F)(F)C(F)(F)C(F)(F)C(F)(F)C(F)(F)C(F)(F)F`, the outcome is reported as “inactive”.
`FC(F)(Br)C(F)(F)C(F)(F)C(F)(F)C(F)(F)C(F)(F)Br` was tested, and the outcome was “inactive”.
In the case of `CCCCCCCCC(F)(F)C(F)(F)C(F)(F)C(F)(F)C(F)(F)C(F)(F)F`, the outcome is reported as “inactive”.
With `CC(C)(C)C(=O)CC(=O)C(F)(F)C(F)(F)C(F)(F)F` the outcome was “inactive”.
With `OCCCC(F)(F)C(F)(F)C(F)(F)C(F)(F)C(F)(F)C(F)(F)C(F)(F)F` the AC50 was 47.5 µM (active) and 39.4 µM (active).
With `CCO[Si](CCC(F)(F)C(F)(F)C(F)(F)C(F)(F)C(F)(F)C(F)(F)F)(OCC)OCC` the outcome was “inactive”.
For `O=C(O)C(F)(OC(F)(F)C(F)(OC(F)(F)C(F)(F)C(F)(F)F)C(F)(F)F)C(F)(F)F` (stereo not given), the outcome was “inactive”.
With `Cc1ccc(S(=O)(=O)OCC(F)(F)C(F)(F)C(F)(F)C(F)(F)C(F)(F)C(F)F)cc1` the outcome was “inactive”.
`FC(F)(F)C(F)(F)C(F)(F)C(F)(F)C(F)(F)C(F)(F)C(F)(F)C(F)(F)F` was tested, and the outcome was “inactive”.
In the case of `FC(F)(I)C(F)(F)C(F)(F)C(F)(F)I`, the outcome is reported as “inactive” and the AC50 is reported as 45.8 µM (active) and 47.3 µM (active).
`NC(=O)C(F)(F)C(F)(F)C(F)(F)C(F)(F)F` was tested, and the outcome was “inactive”.
`O=C(O)C(F)(F)C(F)(F)C(F)(F)C(F)(F)F` was tested, and the outcome was “inactive”.
For `FC(F)(F)C(F)(F)C(F)(F)N(C(F)(F)C(F)(F)C(F)(F)F)C(F)(F)C(F)(F)C(F)(F)F`, the outcome was “inactive”.
For `O=C(O)C(F)(F)C(F)(F)C(F)(F)C(F)(F)C(F)(F)C(F)(F)C(F)(F)C(F)(F)C(F)(F)C(F)F`, the AC50 was 39.7 µM (active) and 30 µM (active).
`FC(F)(F)C(F)(F)C(F)(F)C(F)(F)C(F)(F)C(F)(F)C(F)(F)I` was tested, and the outcome was “inactive”.
`C=CC(=O)OCC(F)(F)C(F)(F)C(F)(F)C(F)(F)C(F)(F)C(F)(F)C(F)(F)F` was tested, and the outcome was “inactive”.
In the case of `O=S(=O)(O)C(F)(F)C(F)(F)C(F)(F)C(F)(F)C(F)(F)C(F)(F)C(F)(F)F`, the outcome is reported as “inactive”.
In the case of `FC(F)(F)C(F)(F)C(F)(F)C(F)(F)C(F)(F)C(F)(F)CC1CO1` (stereo not given), the outcome is reported as “inactive”.
With `O=S(=O)(OCC(F)F)C(F)(F)F` the outcome was “inactive”.
In the case of `O=C(O)C(F)(F)C(F)(F)C(F)(F)C(F)(F)C(F)(F)C(F)(F)C(F)(F)C(F)(F)C(F)(F)C(F)(F)C(F)(F)C(F)(F)F`, the outcome is reported as “inactive”.
In the case of `OCC(F)(F)C(F)(F)C(F)(F)C(F)F`, the outcome is reported as “inactive”.
In the case of `FC(F)(F)C(F)(F)C(F)(F)C(F)(F)CCI`, the outcome is reported as “inactive”.
`O=C(Cl)C(F)(F)C(F)(F)C(F)(F)C(F)(F)C(F)(F)C(F)(F)C(F)(F)C(F)(F)F` was tested, and the outcome was “inactive”.
